Compound activity from PubChem BioAssay.
GLS inh: glutaminase GLS (human) inhibition; O94925; GLS enzymatic activity, qHTS titration; Potency, µM (highest dose often 45.5 µM), inactives show at the highest dose activity change, negative = inhibition, hits mostly inhibitors; actives 0.21% (n = 410,000); further: potency means the concentration at half of the fitted maximal effect; on the % scale 0 is the no-effect control and ±100 the full control effect
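hKGA; 45 mM KH2PO4 pH 8.2 + 0.02% Tween-20; cpd via pin tool; 1 mM Gln soln; GluOx/HRP/Amplex Red; RT 30 min; fluor. t0 & final.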
PLK1 PBD inh: blocks phosphopeptide binding to human PLK1 polo-box domain; actives 2.8% (n = 360,000); AID 720504; Potency, µM, inactives show max response, negative = inhibition, hits mostly inhibitors; P53350; Plk1 PBD binding of FITC phosphopeptide, fluorescence polarization; further: potency means the concentration at half of the fitted maximal effect; series mostly up to about 57 µM; on the % scale 0 is the no-effect control and ±100 the full control effect; nearly all actives have a fitted effect of over 65% in size
PI4K2A inh: PI4K2A (human) kinase inhibition. Q9BTU6. purified PI4K2A, ADP-Glo luminescence, 1 h; active compounds read low. activity change, negative = inhibition, % at 76.9 µM. actives 0.13% (n = 420,000). AID 1346378; in the data active means activity change below about -50%; inconclusive means mostly about -30% to -49%;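 further: -100% = wells without enzyme as full effect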
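PI4K2A activity was measured by ADP-Glo luminescence: enzyme (4 ug/mL stock) and phosphatidylinositol (1.2 mM stock) in Tris pH 7.5/MgCl2/EGTA/Triton X-100 buffer were reacted with ATP (300 microM stock) for one hour at ambient temperature.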
KAT2A inh: GCN5L2 (KAT2A) acetyltransferase inhibition. Q92830. GCN5L2 HAT assay, ThioGlo1 CoA-SH fluorescence. Potency, µM (highest dose often 58.9 µM), for the others: at the highest dose activity change, negative = inhibition, most hits filed as inhibitors. actives 0.21% (n = 390,000). AID 504327; further: potency means the concentration at half of the fitted maximal effect; on the % scale 0 is the no-effect control and ±100 the full control effect
Target sequence (Q92830 whole entry, looked up): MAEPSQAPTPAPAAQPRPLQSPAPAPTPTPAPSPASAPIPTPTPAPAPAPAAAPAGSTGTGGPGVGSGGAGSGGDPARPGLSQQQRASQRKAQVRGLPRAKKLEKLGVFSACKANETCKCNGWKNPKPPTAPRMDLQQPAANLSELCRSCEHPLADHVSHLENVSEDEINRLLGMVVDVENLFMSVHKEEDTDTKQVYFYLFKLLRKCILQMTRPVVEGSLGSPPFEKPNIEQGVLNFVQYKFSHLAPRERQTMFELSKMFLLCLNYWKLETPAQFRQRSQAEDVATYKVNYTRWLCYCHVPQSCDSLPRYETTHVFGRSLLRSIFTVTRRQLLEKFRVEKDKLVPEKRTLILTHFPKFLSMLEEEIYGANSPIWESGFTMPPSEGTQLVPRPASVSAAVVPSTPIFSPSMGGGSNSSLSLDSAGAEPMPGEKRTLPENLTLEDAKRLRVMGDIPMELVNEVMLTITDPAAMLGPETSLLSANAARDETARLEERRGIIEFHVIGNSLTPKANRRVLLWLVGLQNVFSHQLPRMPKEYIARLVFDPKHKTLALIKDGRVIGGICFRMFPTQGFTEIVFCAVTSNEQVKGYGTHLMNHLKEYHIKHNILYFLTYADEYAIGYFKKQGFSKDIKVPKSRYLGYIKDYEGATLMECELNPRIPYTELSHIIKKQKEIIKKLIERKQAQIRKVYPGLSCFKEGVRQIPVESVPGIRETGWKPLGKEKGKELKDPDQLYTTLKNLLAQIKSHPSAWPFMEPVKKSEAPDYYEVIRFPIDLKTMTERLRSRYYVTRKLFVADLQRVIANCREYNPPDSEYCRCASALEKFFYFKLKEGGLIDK
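qHTS, 1536-well. 20nM enzyme, pH 7.5 HEPES/EDTA/Tween-20 buffer; 15 min compound preinc., RT. Start: 75uM H3(1-25), 70uM AcCoA, 50uM ThioGlo1. Read Ex340/Em540 at t=0 (autofluorescence flag) and t=20 min.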
VDR inhibitor: vitamin D3 receptor (human) inhibition. P11473. VDR-SRC2-3 peptide fluorescence polarization, 2 h. Potency, µM, inactives show max response, negative = inhibition, most hits filed as inhibitors. actives 0.93% (n = 400,000). AID 504847; further: potency means the concentration at half of the fitted maximal effect; on the % scale 0 is the no-effect control and ±100 the full control effect
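Fluorescence polarization assay measuring small-molecule disruption of VDR binding to the coregulator peptide SRC2-3. Compounds were pin-transferred (23 nl) into the reagent mix and incubated 2 h at room temperature before reading.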
GLS hit conf: confirmation of human glutaminase inhibitors | AID 624261 | 35 tested, under 10 active | Potency, µM (top dose mostly 46.1 µM), for the others: top-dose activity change, negative = inhibition, actives largely listed as inhibitors | biochemical glutaminase enzyme inhibition assay | shares compounds with GLS inh; calls by dose curve
GLS HRP counter: counter-screen for glutaminase inhibitors: HRP coupled enzyme inhibition | shares compounds with GLS inh | 35 tested, under 10 active | activity change, negative = inhibition, % at 46.1 µM | HRP/glutamate oxidase coupled Amplex Red fluorescence counterscreen
GLS HEK tox: HEK-293 cytotoxicity, glutaminase hit confirmation; AID 624264; shares compounds with GLS inh; 35 tested, under 10 active; activity change, negative = cytotoxicity, % at 46.1 µM; HEK-293 viability, CellTiter-Glo luminescence, 24 h
TbPYK confirm: confirmation of Trypanosoma brucei pyruvate kinase inhibitors; shares compounds with PLK1 PBD inh; Potency, µM (highest dose often 76.9 µM), for inactives: at the top dose activity change, negative = inhibition, most hits filed as inhibitors; actives 67% (n = 890); recombinant TbPYK, Kinase-Glo ATP luminescence; further: potency means the concentration at half of the fitted maximal effect; on the % scale 0 is the no-effect control and ±100 the full control effect; nearly all actives have a fitted effect of over 70% in size
TbPYK ADP-Glo: inhibits T. brucei pyruvate kinase in orthogonal ADP-Glo assay; recombinant TbPYK, ADP-Glo luminescence, 60 min; Potency, µM (series often up to 76.9 µM), inactives show at the highest dose activity change, negative = inhibition, most hits filed as inhibitors; actives 62% (n = 890); shares compounds with PLK1 PBD inh; further: potency means the concentration at half of the fitted maximal effect; on the % scale 0 is the no-effect control and ±100 the full control effect; nearly all actives have a fitted effect of over 75% in size
An asterisk follows results filed as active; ? = inconclusive; · = no result given. Compounds with a hit are over-represented: about 3.1% of the library has one in this group of screens. Unless noted, the call rests on the fitted dose curve; in most records, active means well fitted curve in the direction sought with a large enough effect; inconclusive means small, poorly fitted or top-dose-only effect, or another doubt; inactive means no such curve, though single readings can be large; an effect the other way counts as inactive or inconclusive.

SMILES	GLS inh	PLK1 PBD inh	PI4K2A inh	KAT2A inh	VDR inhibitor	TbPYK confirm	TbPYK ADP-Glo	others
COc1cccc(/C=C2\C(=O)C(=O)c3ccccc32)c1	44%	0.79µM*	-28	-4%	89µM*	32µM*	?
COc1ccccc1NS(=O)(=O)c1cc(N)ccc1N1CCCC1	?	6.7µM*	-1	-14%	89µM*	·	·	GLS hit conf=1%;GLS HRP counter=?;GLS HEK tox=-3
COc1ccc(C(=O)/C=C/c2ccc(O)cc2)cc1	21%	-3%	-7	-4%	-11%	·	·
O=C1OCCC1Sc1nnc(-c2ccc3c(c2)OCO3)o1 (centres undefined)	-3%	-3%	-4	-1%	-18%	·	·
CC(C)c1nnc(NC(=O)c2ccc3c(c2)OCO3)s1	-8%	-6%	6	-2%	1%	·	·
COc1ccc(OC)c(NC2c3ccccc3C(=O)N2Cc2ccc3c(c2)OCO3)c1 (centres undefined)	-10%	-7%	-8	0%	1%	?	35µM*
O=C1CCC[C@H]2C[C@H](NCc3cccc(F)c3)CC[C@]23CCCN13	·	·	4	·	·	·	·
Cc1ccc(S(=O)(=O)N2CCN(c3nc(-c4ccncc4)nc4ccccc34)CC2)cc1	·	·	·	·	-25%	·	·
O=C(CC1C=CCC1)OCCN1CCN(C2CN(Cc3cn(Cc4ccccc4Cl)nn3)S(=O)(=O)C2)CC1 (centres undefined)	·	·	-2	·	·	·	·
CCN(CC)S(=O)(=O)c1ccc(NS(=O)(=O)c2cccc(C)c2)cc1	?	3%	2	-6%	1%	·	·	GLS hit conf=11%;GLS HRP counter=2;GLS HEK tox=-9
CCN(CC)C(=S)Sc1c(-c2ccccc2)c2cc(Cl)ccc2[nH]c1=O	-14%	?	13	-5%	?	?	14µM*
Cc1oc2c(cc(NS(=O)(=O)c3ccc(Cl)cc3)c3ccccc32)c1C(=O)O	16µM*	?	-3	-7%	-4%	·	·	GLS hit conf=?;GLS HRP counter=6;GLS HEK tox=8
O=C1OC(c2ccccc2)c2ccccc21 (centres undefined)	3%	-7%	-1	-4%	-13%	·	·
CCOc1ccc(C(CC(=O)O)NC(=O)COc2ccccc2)cc1OC (centres undefined)	-14%	-11%	2	-6%	-3%	·	·
CC(C)(C)C(=O)Nc1ccc(C(=O)Nc2cccc(Oc3ccc(C(=O)O)c(C(=O)O)c3)c2)cc1	9%	-4%	1	-14%	-4%	·	·
O=C(NCCCO)c1ccc2nc(-c3ccco3)c(-c3ccco3)nc2c1	-19%	30µM*	-5	-8%	79µM*	22µM*	35µM*
COC(=O)C1=C(C(=O)OC)C(C(=O)OC)C(C(=O)OC)C(C(=O)OC)(C(=O)OC)C(C(=O)OC)=C1C(=O)OC (centres undefined)	9%	11µM*	10	·	40µM*	28µM*	35µM*
Cc1ccc(S(=O)(=O)Nc2cc(C)c(O)c(Sc3n[nH]c(C)n3)c2)cc1	10µM*	-8%	2	-3%	-22%	·	·	GLS hit conf=?;GLS HRP counter=?;GLS HEK tox=-5
COc1ccc(OC)c(S(=O)(=O)Nc2cccc3ccc(O)cc23)c1	6.3µM*	-12%	-8	·	11%	·	·	GLS hit conf=1%;GLS HRP counter=?;GLS HEK tox=6
CCN(CC)c1ccc(C(=S)NCc2ccccc2)cc1	16%	?	1	-9%	-6%	·	·
CN1C(=O)c2cccc3c(S(=O)(=O)Nc4ccc(O)c(C(=O)O)c4)ccc1c23	?	-5%	-3	-10%	6%	·	·	GLS hit conf=?;GLS HRP counter=?;GLS HEK tox=9
CC(C)(C)c1ccc2c(c1)OC(C(=O)N/N=C/c1ccc[nH]1)CO2 (centres undefined)	·	·	2	·	·	·	·
CCC(CC)C(=O)Nc1cccc(C(=O)NCc2ccco2)c1	-15%	-6%	0	-24%	-4%	-8%	-15%
Cc1ccc(CN2CCCCC(NC(=O)c3ccc(F)cc3)C2=O)cc1 (centres undefined)	·	·	-2	·	·	·	·
Cc1cccc(C(=O)Nc2c(-c3ccccc3)nc3cc(C)ccn23)c1	26%	·	2	-13%	6%	·	·
SMILES	GLS inh	PLK1 PBD inh	PI4K2A inh	KAT2A inh	VDR inhibitor	TbPYK confirm	TbPYK ADP-Glo	others
CCn1c(Cc2cccs2)nnc1SCC(=O)Nc1cccc2ccccc12	·	·	1	·	·	·	·
O=C(NCCc1c[nH]c2ccccc12)OCc1cn(-c2cccc(C(F)(F)F)c2)nn1	·	·	-5	·	·	·	·
O=[N+]([O-])c1cc(-c2ccc(C(=S)N3CCOCC3)o2)ccc1Cl	-15%	2.7µM*	0	?	10µM*	16µM*	16µM*
Cc1ccc(-n2c(SCC(=O)Nc3ccc4c(c3)OCO4)nnc2-c2cccs2)cc1	-3%	-5%	0	1%	-8%	1.8µM*	4.5µM*
C=C1C(=O)C23CCC4C(C)(C(=O)OC)CCCC4(C)C2CCC1(O)C3 (centres undefined)	13%	?	25	·	?	10µM*	14µM*
COc1ccc(NS(=O)(=O)c2cc(NC(=O)[C@H](C)NC(N)=O)ccc2N2CCCC2)cc1	16µM*	-10%	0	-11%	-18%	·	·	GLS hit conf=8%;GLS HRP counter=?;GLS HEK tox=5
Cc1nnc(N2CCN(c3ccccc3)CC2)[nH]c1=O	-48%	3µM*	2	-3%	-18%	3%	-3%
Cc1ccc(C)c(NC(=O)Cn2cc(S(=O)(=O)N3CCCC3)c(S(=O)(=O)N3CCCC3)c2)c1	0%	·	-1	25%	16%	·	·
O=C(O)Cc1ccc2sc(-c3ccccc3)nc2c1	7%	0%	-67*	-4%	-6%	32µM*	7%
Oc1ccc(N2CCN(c3nc(-c4cccs4)nc4ccccc34)CC2)cc1	?	0%	4	0%	-3%	?	35µM*
COc1ccccc1N(C)S(=O)(=O)c1ccc(C(=O)OCC(=O)N(C)c2ccccc2)cc1	7.1µM*	4%	1	-1%	21%	·	·	GLS hit conf=4%;GLS HRP counter=5;GLS HEK tox=2
CN(C)c1ccc(/C=C/c2ccc3c4ccccc4ccc3[n+]2-c2ccccc2)cc1	-22%	-15%	-54*	-6%	46%	32µM*	7%
CCc1ccc2c(c1)C(C)=CC(C)(C)N2	15%	2%	-4	-2%	9%	·	·
